Screens (PubChem BioAssay)
HCMV antiviral = blocks human cytomegalovirus replication; HFF cells, HCMV-luciferase reporter, 72 h; hits give low values; activity change, negative = inhibition, % at 57.5 µM; AID 1259415; 4.5% of 410,000 active; in the data active means activity change below about -60%; inconclusive means no clear call, values can overlap the other calls; inactive means above about -39%
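Inhibition of viral replication was scored as loss of reporter luminescence in HFFs infected with HCMV-luciferase (MOI 1 PFU/cell) for 72 h; compounds tested at 2 doses, normalized to buffer and Salinomycin controls.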
MARV entry inh = blocks Marburg virus binding to or entry into cells; Marburg virus pseudotyped entry inhibition, cell reporter; Potency, µM (highest dose often 37.8 µM), usual class: inhibitors; 1.8% of 300,000 active; AID 540276; calls by dose curve; tested in HEK293 cells
FMDV inh = antivirals against foot and mouth disease virus. Potency, µM (series often up to 57.9 µM), hits mostly inhibitors. 1.2% of 410,000 active. FMDV antiviral cell-based qHTS; calls by dose curve; tested in HEK293T cells; further: read-out not given here; nearly all actives have a fitted effect of over 45% in size
Lassa entry inh = inhibitors of Lassa virus binding or cell entry | AID 540256 | Potency, µM (titrated, usually from 37.9 µM), hits mostly inhibitors | 1.2% of 300,000 active | Lassa virus pseudotype entry inhibition, cell reporter; calls by dose curve; tested in HEK293 cells; further: nearly all actives have a fitted effect of over 50% in size
Of the large screens only hits and unclear results are named; the others gave an inactive call. Most compounds without a hit are left out; they make up all but 6.2% or so of the library.

c1ccc(-c2cc(-c3nc(-c4ccccn4)no3)c3ccccc3n2)cc1	FMDV inh inconclusive, Lassa entry inh inconclusive
O=C1ON=C(c2ccccc2)/C1=C/c1ccc(OS(=O)(=O)c2ccccc2)cc1	FMDV inh 32µM
O=C(Nc1cccc2c1CCCC2)N1CCOc2ccc(Cl)cc21	none (no result: MARV entry inh)
Cc1ccc(NC(=S)NC2CC3CCC(C2)N3Cc2ccco2)c(C)c1 (stereo not drawn)	HCMV antiviral inconclusive (no result: FMDV inh)
COc1ccc(N2CCN(c3ncnc4onc(C)c34)CC2)cc1	HCMV antiviral -69, FMDV inh inconclusive (no result: MARV entry inh)
CCc1cccc(CC)c1NC(=S)NC(C)c1ccccc1 (stereo not drawn)	HCMV antiviral -72
O=C(NCCc1c[nH]c2ccccc12)/C(=C\c1cccnc1)NC(=O)c1ccccc1Br	FMDV inh 3.55µM (no result: MARV entry inh, Lassa entry inh)
COc1ccc(/C=C/C(=O)c2cc(F)ccc2OC(=O)c2ccccc2OC)cc1OC	HCMV antiviral -97.4, MARV entry inh inconclusive, FMDV inh 8.91µM, Lassa entry inh inconclusive
O=C(Nc1nc(-c2ccccc2)cs1)C1CCCN(S(=O)(=O)c2cccc([N+](=O)[O-])c2)C1 (stereo not drawn)	MARV entry inh inconclusive, Lassa entry inh inconclusive
